Measured values as given in PubChem BioAssay (NCATS).
Inconclusive results are not listed. Active and inactive are the calls of the source. Calls come from the whole dose curve; as a rule, active = well fitted cell-killing curve with a large enough effect; inconclusive = small, poorly fitted or top-dose-only effect, or effect the other way; inactive = no such curve, though single readings can be large or run the other way.

assay: Viability qHTS for spleen associated tyrosine kinase inhibitor (SYKi) drug resistant MV4-11 cells (AID 1963824); settings: SYKi-resistant MV4-11 viability, CellTiter-Glo, 72 h; series mostly up to 45 µM; viability, % of control: at the top concentration; note: nearly all actives have a fitted effect of over 35% in size
How it was run: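 SYK inhibitor-resistant MV4-11 AML cells, 500 per well, added to predispensed compounds and incubated 72 hr at 37 C, 5% CO2. Viability measured by CellTiter-Glo luminescence after 10 min at room temperature.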
Potency is the fitted concentration of half-maximal effect.

Row | Compound | viability, % of control | Potency
1 | CC(=O)OC1(C)CC(O)C2(O)C=COC(OC3OC(CO)C(O)C(O)C3O)C12 (stereo not given) | 92.3% [at 17.3 µM] (inactive) | 
2 | O=C(OCC1=C[C@@H](O)[C@@H]2C=CO[C@@H](O[C@@H]3O[C@H](CO)[C@@H](O)[C@H](O)[C@H]3O)[C@H]12)c1ccc(O)cc1 | 77.2% [at 17.3 µM] (inactive) | 
3 | C[C@]12CCC[C@](C)(C(=O)O)C1CCC13C=C(CO)C(CCC12)C3 (stereo not given in full) | 84.2% (inactive) | 
4 | COc1cc2ncnc(N3CCC(Oc4cnc5ccccc5n4)C3)c2cc1OC (stereo not given) |  | 411 nM (active)
5 | C=C[C@H]1[C@H](O[C@@H]2O[C@H](CO)[C@@H](O)[C@H](O)[C@H]2O)OC=C(C(=O)OC)[C@H]1C[C@@H]1c2cc(O)c(O)cc2CCN1C(C)=O | 98.8% [at 17.3 µM] (inactive) | 
6 | CC(C)(O)c1ccc2c(c1)C(=O)CC1[C@](C)(CO)CCC[C@]21C (stereo not given in full) | 71.4% (inactive) | 
7 | COc1cc(O[C@@H]2O[C@H](CO)[C@@H](O)[C@H](O)[C@H]2O)c(CCC(=O)OC[C@H]2O[C@@H](Oc3cc(OC)c(C4OC(=O)C(C)(O)C4O)cc3CCC(=O)O)[C@H](O)[C@@H](O)[C@@H]2O)cc1C1OC(=O)C(C)(O)C1O (stereo not given in full) | 81.1% [at 9.25 µM] (inactive) | 
8 | C=C1CC[C@@H]2[C@](C)(CO)[C@H](O)CC[C@@]2(C)[C@@H]1/C=C/C1=CCOC1=O | 38.9% (inactive) | 
9 | Cc1cc(=O)oc2cc(NC(=O)[C@H](CCC(=O)O)NC(=O)[C@H](CC(C)C)NC(=O)[C@H](CC(C)C)NC(=O)OCc3ccccc3)ccc12 | 54.2% (inactive) | 
10 | OC[C@@]1(O)CO[C@@H](OC[C@H]2O[C@@H](Oc3ccccc3)[C@H](O)[C@@H](O)[C@@H]2O)[C@@H]1O | 94.8% (inactive) | 
